# Hit rate of the full screen: of about 310,000 compounds, about 18,000 (5.8%) were called active. Another 22% or so got no clear call; they are omitted. Calls follow the shape of the dose curve; as a rule, active = well fitted inhibition curve with a large enough effect; inconclusive = small, poorly fitted or top-dose-only effect, or another doubt; inactive = no such curve, though single readings can be large or run the other way. What follows is part of a selection rich in actives, with near analogues and random picks from the rest.
# Assay: Primary qHTS for delayed death inhibitors of the malarial parasite plastid, 48 hour incubation
# Settings: P. falciparum luciferase growth in erythrocytes; series mostly up to 28.7 µM; activity change, negative = inhibition: at the top concentration
# Description: The goal of this screen is to discover new antimalarial compounds that act by inhibiting the development of the apicoplast in the malarial parasite Plasmodium falciparum. The biochemical processes that make this organelle essential for erythrocytic stage parasites are not well understood. However, antibiotics such as azithromycin and tetracycline, which target the apicoplast translational machinery, have a potent antimalarial effect.
# We have developed a cell-based assay that measures parasite growth based on the expression of an integrated copy of a firefly luciferase reporter. To detect small molecules that cause this "delayed death" phenotype, erythrocytes infected with the luciferase-expressing parasites were incubated with compounds for either one or two generations, corresponding to 48 and 96 hours, respectively. Compounds that inhibit parasite growth in the second generation, but not the first, should be enriched in antimalarials that target the apicoplast. Growth inhibition is detected by a decrease in luciferase activity.
# Assay Provider: David Fidock and Eric Ekland, Columbia University
# Keywords: NIH Roadmap, MLPCN, MLI, MLSMR, qHTS, NCGC, qHTS, malaria, luciferase, viability
# Four microliters of culture medium (RPMI 1640 with 0.5% w/v Albumax (GIBCO), 24 mM sodium bicarbonate and 10 ug/mL gentamycin) were dispensed by a Multi-drop Combi into white solid 1536-well plates (Grenier) and 23 nL compound was added by a pin tool. Four microliters of infected erythrocytes (2% hematocrit, 0.1% parasitemia final concentration) in culture medium were dispensed and the plates incubated for 48 hours at 37 C in 5% CO2. Two microliters of luciferase detection reagent was added and luminescence was detected by a ViewLux (PerkinElmer) reader.
# % is scaled to controls: 0 for no effect and ±100 for the full control effect; potency is read from the fitted curve at half-maximal effect.
Compound,"activity change, negative = inhibition",Potency
O=C(CN(C(=O)c1csnn1)c1ccc(Br)cc1)NC1CCCC1,18.7% (inactive),–
CN(C)S(=O)(=O)c1ccc(N2CCCC2)c(C(=O)Nc2ccc(Br)cc2F)c1,–,5.22 µM (active)
Cc1ccc(S(=O)(=O)N2CCCCC2)cc1C(=O)N1CCN(CCO)CC1,0.383% (inactive),–
CCc1c(C)nc(SCC(=O)NC2CCCC2)[nH]c1=O,2.27% (inactive),–
Cc1cccc2c1cnn2C(=O)CCC(=O)NC1CCCCC1,23.3% (inactive),–
CCOC(=O)c1c(C)[nH]c(C(=O)OCC(=O)c2ccc(OC)cc2OC)c1C,50.2% (inactive),–
CCOc1ccc2[nH]c(=O)c(C(c3nnnn3CCOC)N3CCOCC3)cc2c1 (configuration not stated),-3.1% (inactive),–
CCC(C)(C)c1ccc(OCC(=O)N(C)C)c(C(C)(C)CC)c1,–,11.7 µM (active)
Cc1nc2sccn2c(=O)c1S(=O)(=O)NCCc1ccccc1,-2.59% (inactive),–
COc1ccc(-n2nc(C(=O)NCC(=O)N3CCC(C(N)=O)CC3)c3ccccc3c2=O)cc1OC,44% (inactive),–
COc1ccc(C)cc1Nc1nc(C)nc2c1oc1ccccc12,-27.3% (inactive),–
CN(c1cccc(NC(=O)Nc2ccc(Cl)cc2)c1)S(C)(=O)=O,45.8% (inactive),–
Cc1sc2ncnc(Sc3nc4ccccc4s3)c2c1C,–,1.85 µM (active)
CN(Cc1c(F)cccc1Cl)S(=O)(=O)c1cccs1,24.5% (inactive),–
CC1=C(C(=O)OC2CCCCC2)C(c2ccccc2F)NC(=O)N1 (configuration not stated),9.51% (inactive),–
Cc1ccc(S(=O)(=O)NCC(=O)N2CCOCCOCCOCCOCC2)cc1,22.8% (inactive),–
Cc1ccc(C(=O)O/N=C(\N)c2ccccn2)cc1Cl,-84.4% (inactive),–
CC1Cc2ccccc2N1C(=O)c1cc2sccc2n1Cc1ccccc1 (configuration not stated),–,11.7 µM (active)
COc1ccccc1NC(=O)COC(=O)Cc1ccc(S(=O)(=O)N2CCCCC2)s1,11.4% (inactive),–
Cc1cc(Br)ccc1NC(=O)c1sc2ncn(CC(=O)N3CCN(c4ccccn4)CC3)c(=O)c2c1C,-1.69% (inactive),–
COc1ccc(NC(=S)N2CCC(NC(=O)c3cccc(F)c3)CC2)cc1,6.61% (inactive),–
COC(=O)c1cc(NC(=O)c2ccco2)ccc1N1CCOCC1,37.6% (inactive),–
Cc1ccccc1N(C(=O)CNC(=O)c1cccs1)C(C(=O)NC1CCCC1)c1ccncc1 (configuration not stated),-25.1% (inactive),–
COc1cc(CC(=O)N2CCC(n3nccc3NC(=O)C3CC3)CC2)cc(OC)c1OC,41.4% (inactive),–
COCCCC1CCN(C(=O)C2CCC(=O)N(C3CCCCCC3)C2)CC1 (configuration not stated),-6.84% (inactive),–
O=C(N/N=C/c1cccc(O)c1)c1cc2c(ccc3ccccc32)o1,-1.63% (inactive),–

Compound,"activity change, negative = inhibition",Potency
CC[C@]1([C@H]2O[C@@H]([C@@H]3O[C@](O)(CO)[C@@H](C)C[C@H]3C)C[C@H]2C)CC[C@@H]([C@]2(C)CC[C@@]3(C[C@@H](O)[C@@H](C)[C@@H]([C@H](C)[C@H](OC)[C@H](C)C(=O)O)O3)O2)O1,–,0.0169 µM (active)
COc1ccc(-c2csc(NC(=O)CCCc3cccs3)n2)cc1,5.99% (inactive),–
COc1ccc(-c2cc(=O)oc3cc(OC(C)C(=O)NCC4CCC(C(=O)O)CC4)ccc23)cc1 (configuration not stated),-13.5% (inactive),–
CN1CCN(S(=O)(=O)c2cccc(C(=O)N3CCc4ccccc43)c2)CC1,7.8% (inactive),–
COc1ccc(-c2n[nH]c(C)c2-c2ccccc2OC)c(O)c1,–,9.28 µM (active)
Cn1cc[n+](C)c1COc1ccc(C=O)cc1,8.97% (inactive),–
COc1ccc2c(c1)c(C(=O)N/N=C/c1cccs1)c(C)n2C,-6.08% (inactive),–
Nc1cc(=O)nc(SCc2ccccc2)n1Cc1ccco1,-0.468% (inactive),–
COc1cc(OC)c(N2CC(C(=O)Nc3cc(Cl)ccc3N3CCOCC3)CC2=O)cc1Cl (configuration not stated),–,11.7 µM (active)
Cc1ccc(S(=O)(=O)N2CCC(C)CC2)cc1C(=O)NCc1ccccn1,7.37% (inactive),–
Cc1cc(Cl)ccc1C(=O)C1CCCN(C(=O)c2nonc2C)C1 (configuration not stated),-4.57% (inactive),–
CCN(CC)c1ccc(C(=O)NNC(=O)CCc2nc3ccccc3c(=O)[nH]2)cc1,0% (inactive),–
COc1ccc(S(=O)(=O)NCCOc2ccccc2)cc1F,5.24% (inactive),–
COc1ccccc1N(C)C(=O)c1cc(S(=O)(=O)N2CCc3ccccc32)cn1C,–,11.7 µM (active)
Cc1ccc(S(=O)(=O)NC2CCCCCC2)cc1C(N)=O,23.5% (inactive),–
CC(C(=O)NC1CCCCC1)N1C(=O)c2cccc3cccc1c23 (configuration not stated),-7.22% (inactive),–
CCN(CCn1cccn1)Cc1cn[nH]c1-c1ccc(OC)cc1F,1.61% (inactive),–
COc1ccc(OC)c(-c2csc(-c3cccs3)n2)c1,21.4% (inactive),–
CCN1CCN(c2ccc(S(=O)(=O)N3CCCCC3)cc2NC(=O)c2cccc(NC(C)=O)c2)CC1,–,13.1 µM (active)
O=C(Nc1cccc(OCC(=O)N2CCOCC2)c1)C1CCCCC1,-3.36% (inactive),–
CC(=O)Nc1ccc(-c2csc(NC(=O)Nc3ccccc3)n2)cc1,-5.54% (inactive),–
O=C1N=C(N2CCc3ccccc3C2)S/C1=C\c1ccc(O)cc1,–,7.38 µM (active)
Cc1ccc(-c2csc3nnc(SCC(=O)NCc4ccco4)n23)cc1,–,9.28 µM (active)
O=C(COC(=O)c1ccc(F)cc1)NCCCc1ccccc1,43.7% (inactive),–
CCc1c(C)nc2c(OC)cccc2c1Cl,10.1% (inactive),–
O=C(c1cc(COc2ccc(F)cc2F)on1)N1CCOCC1,56.8% (inactive),–

# From PubChem BioAssay AID504832 (National Center for Advancing Translational Sciences (NCATS), 2011)
